Bioassay records from PubChem BioAssay.
This is one part of a sample in which hits are shown more often than they occur.
Tg IFNy HTS: T. gondii growth inhibition under IFN-gamma. Toxoplasma gondii growth in IFN-gamma-treated host cells; hits give low values. activity change, negative = inhibition, % (test concentration not listed). hit rate 3.8% among 69,000; in the data active = activity change below about -70%, passing the limit was not always enough;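 also: host cells are HeLa cells infected with Toxoplasma gondii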
A number is an active result; ! = a repeat was not active.

COCCN1C(=O)CCc2cc(NC(C)=O)ccc21 was read as Tg IFNy HTS inactive.
`Cc1nc(-n2cnnc2)ccc1-c1cccc(Cl)c1Cl` gave Tg IFNy HTS -84.
`Cc1ccc(-c2nnc(-c3nc(NCc4cccc(F)c4)c4ccccc4n3)o2)cc1` gave Tg IFNy HTS inactive.
COc1cc(C(=O)N2CCc3c([nH]c4ccccc34)C2c2ccccc2)cc(OC)c1OC (configuration not stated) was read as Tg IFNy HTS inactive.
`C#CCN1C(C)=C(C(=O)OC)C(c2cccc([N+](=O)[O-])c2)C(C(=O)OCC)=C1C` (configuration not stated) gave Tg IFNy HTS inactive.
`O=C(NC(=O)c1ccccc1F)OCc1ccc(Cl)cc1Cl` gave Tg IFNy HTS inactive.
For COc1ccc(Cl)cc1S(=O)(=O)N1CCc2nc(-c3ccc(C)cc3)sc2C1 the results were Tg IFNy HTS inactive.
Screening O=C(c1ccccc1)c1ccc2[nH]c(=S)[nH]c2c1 returned Tg IFNy HTS -94.
Screening Cc1oc(-c2ccc(OC(C)C)cc2)nc1Cn1nnc(C(=O)Nc2cccc(Cl)c2C)c1C returned Tg IFNy HTS -118.
For O=C(COc1ccc(Cl)cc1)N1CCC2(CC1)Nc1ccc(Cl)cc1-n1cccc12 the results were Tg IFNy HTS inactive.
Screening O=C(c1cc(-c2ccn(C3CCCC3)n2)n2ccccc12)N1CCC(O)CC1 returned Tg IFNy HTS inactive.
`CC(=O)Oc1ccc(CN2CCC(c3nc(C)c(C)c(N4CCOCC4)n3)CC2)cc1` gave Tg IFNy HTS inactive.
`C[C@H]1CN([C@@H](C)CO)C(=O)c2ccccc2-c2ccccc2CO[C@@H]1CN(C)C(=O)Nc1ccc(-c2ccccc2)cc1` gave Tg IFNy HTS inactive.
COc1ccc(C(=O)c2sc3nc(C)cc(C(F)(F)F)c3c2N)cc1OC was read as Tg IFNy HTS inactive.
`COc1ccc(S(=O)(=O)N2C[C@@H]3OCCN(Cc4cccc(C)n4)[C@H]3C2)cc1` gave Tg IFNy HTS inactive.
`Cn1cc(C[C@H]2[C@@H](O)CCN2C(=O)Cc2ccsc2)cn1` gave Tg IFNy HTS inactive.
Screening C[C@@H]1CCCCO[C@H](CN(C)CC2CC2)[C@H](C)CN([C@H](C)CO)C(=O)c2cc(NC(=O)c3ccccc3)ccc2O1 returned Tg IFNy HTS inactive.
For CSc1ccc(C2c3[nH]c4ccccc4c3CCN2C(=O)Cc2cccs2)cc1 (configuration not stated) the results were Tg IFNy HTS inactive.
`CCc1ccccc1NC(=O)N1CCN(Cc2nc(-c3ccc(C)cc3)oc2C)CC1` gave Tg IFNy HTS inactive.
For Clc1ccc(-c2cc3ncccc3c(N3CCOCC3)n2)cc1 the results were Tg IFNy HTS inactive.
`COc1cc(F)ccc1-c1c(-c2ccccc2)ncn1CCc1cnc[nH]1` gave Tg IFNy HTS inactive.
Screening O=C(CCc1nc2ccccc2[nH]1)NCCc1ccc(C(F)(F)F)cc1 returned Tg IFNy HTS inactive.
Cc1cc(C)n(Cc2nc(-c3ccc(NC(=O)c4ccc(C)c(F)c4)cc3)oc2C)n1 was read as Tg IFNy HTS inactive.
Screening CC1Cc2cc(-c3nccn3CCc3nc(-c4ccncc4)n[nH]3)ccc2O1 (configuration not stated) returned Tg IFNy HTS inactive.
For COC1COC2(CCN(C(=O)Cc3ccccn3)CC2)C1 (configuration not stated) the results were Tg IFNy HTS -98.
COc1ccc2nc(NC(=O)COc3cccc(C)c3)sc2c1 was read as Tg IFNy HTS inactive.
Screening Cc1oc2c(O)c(O)ccc2c(=O)c1-c1ccccc1 returned Tg IFNy HTS inactive.
CCCN1C(=O)CCc2cc(NC(=O)CCOC)ccc21 was read as Tg IFNy HTS inactive.
`COc1ccc(C(N)=O)cc1-c1ccc(NC(C)=O)cc1` gave Tg IFNy HTS inactive.
For CCCc1cnc(-c2cccc3[nH]ccc23)nc1 the results were Tg IFNy HTS inactive.
COc1cc(CN2CCC(O)(c3ccc(C)cn3)CC2)cc(Cl)c1OC was read as Tg IFNy HTS inactive.
Screening CCCC(=O)N1CCc2c([nH]c3ccccc23)C12C(=O)Nc1ccc(Br)cc12 (configuration not stated) returned Tg IFNy HTS -81.6.
`Cc1oc(-c2ccccc2Cl)nc1CSc1nc2c(=O)[nH]cnc2n1C` gave Tg IFNy HTS inactive.
`CC1(C)NC(=O)N(CCCC(=O)O)C1=O` gave Tg IFNy HTS inactive.
C[C@]12CCC3c4ccc(OC(=O)c5ccccc5)cc4CCC3C1CCC2=O (some centres not stated) was read as Tg IFNy HTS inactive.
For CCc1nc(N)nc(N)c1-c1ccc(Cl)cc1 the results were Tg IFNy HTS -95.
CCc1nc(C)c(C(=O)NC(C)c2cn3ccsc3n2)o1 (configuration not stated) was read as Tg IFNy HTS inactive.
Cc1cccc(CN2CC[C@H]3[C@H](CC2)S(=O)(=O)CCN3C(=O)c2ccccc2)c1 was read as Tg IFNy HTS inactive.
Screening CCc1onc(C)c1C1CCCN1Cc1cn(CC)c2ccc(OC)cc12 (configuration not stated) returned Tg IFNy HTS inactive.
Screening C[C@@H]1CCCCO[C@H](CN(C)Cc2ccc(Cl)c(Cl)c2)[C@@H](C)CN([C@H](C)CO)C(=O)c2cc(NS(=O)(=O)c3cccs3)ccc2O1 returned Tg IFNy HTS inactive.
C[C@H](CO)N1C[C@H](C)[C@@H](CN(C)C(=O)C2CCCCC2)OCCCC[C@H](C)Oc2ccc(NS(=O)(=O)c3ccccc3)cc2C1=O was read as Tg IFNy HTS -77.8.
CCC(C)Nc1nc(-c2nnc(-c3cccc(C)c3)o2)nc2ccccc12 (configuration not stated) was read as Tg IFNy HTS inactive.
Screening COc1ccc2c(c1)NC1(CCN(C(=O)Cc3ccccc3C)CC1)c1cccn1-2 returned Tg IFNy HTS inactive.
For CS(=O)(=O)N1CC2(CCN(C(=O)[C@H]3CCCO3)CC2)c2ccccc21 the results were Tg IFNy HTS inactive.
`COC(=O)c1c(NCCc2c[nH]c3ccccc23)c2ccccc2[nH]c1=O` gave Tg IFNy HTS -89.
Screening CCOc1ccc(-c2nc(Cn3c(=O)c4c(C)cc(C)nc4n(-c4ccccc4)c3=O)c(C)o2)cc1 returned Tg IFNy HTS inactive.
CC(C)c1ccc2c(c1)CCC1C(C)(CNC(=O)NC(C)(C)C)CCCC21C (configuration not stated) was read as Tg IFNy HTS -104.
Screening COc1ccc(N2CCN(Cc3ccncc3)C(C)C2=O)cc1 (configuration not stated) returned Tg IFNy HTS inactive.
For COc1cccc(C2CCN(c3ncnc4c3CCNC4)C2)c1OC (configuration not stated) the results were Tg IFNy HTS -72.
For NC(=O)c1sc(-c2ccsc2)cc1NC(=O)c1cccs1 the results were Tg IFNy HTS inactive.
`COc1ccccc1/C=C/CN1CC[C@@H](c2sccc2C)[C@H](O)C1` gave Tg IFNy HTS inactive.
Screening CC(C)N(C(=O)NC(=O)c1csnn1)C(C)C returned Tg IFNy HTS inactive.
`COc1cc(NC(=O)c2ccc(CN3CC=CC3)cc2)cc(OC)c1` gave Tg IFNy HTS inactive.
